TLR4 MyD88 comp = inhibitors of TLR4-MyD88 association in cells, primary screen, cell-based, HeLa CL3-4, BLA complementation, FRET ratio; AID 861, 2007; inhibition, % at 8.4 µM; 0.18% of 200,000 active; HeLa CL3-4 TLR4/MyD88 BLA complementation; in the data active means inhibition above about 25%;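 further: 0% = vehicle and 100% = reference inhibitor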
ABHD5-PLIN5 inh = ABHD5-PLIN5 interaction inhibitors, primary screen, cell lysate, split luciferase complementation, luminescence; Perilipin-5 (Homo sapiens) + 1-acylglycerol-3-phosphate O-acyltransferase ABHD5 (Homo …; Split G. princeps luciferase complementation, 4 h; inhibition, % at 4 µM; 0.78% of 360,000 active; AID 602281, 2012;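 active means inhibition above the mean inhibition across every tested compound plus 3 SD, cut at about 22% in these data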;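 further: 0% = DMSO only wells and the 100% control is not disclosed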
NOD2 RIPK2 PPI = NOD2-RIPK2 binding disruptors in cells, primary screen, fluorescence, CHO cells, BLA complementation; CCF4 ratio; inhibition, % at 4.98 µM; 0.38% of 360,000 active; AID 624267, 2012; in the data active means inhibition above about 21%;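 further: 0% = vehicle only and 100% = reference blocker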
rCAG binder = binders of r(CAG) RNA repeats, primary screen, biochemical, fluorescence; inhibition, % at 3 µM; r(CAG) RNA repeat, TO-PRO-1 dye displacement fluorescence; AID 651821, 2012; 1.3% of 370,000 active;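 active means inhibition above the plate cutoff, the mean of all test compounds on that plate plus 3 SD, cut at about 35% in these data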;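 further: 0% = DMSO alone and 100% = 100 µM mitoxantrone as full dye displacement; higher means more dye released from RNA so lower well fluorescence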
PRMT1 FP inh = PRMT1 methyltransferase inhibitors, primary screen, biochemical, fluorescence polarization; Protein arginine N-methyltransferase 1 (Homo sapiens), Q99873; recombinant PRMT1, activity-based probe fluorescence polarization; inhibition, % at 2.79 µM; 1.3% of 370,000 active;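 active means inhibition above about 21% made by adding two undisclosed values, limit read from the data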
Target sequence (Q99873 whole entry, looked up): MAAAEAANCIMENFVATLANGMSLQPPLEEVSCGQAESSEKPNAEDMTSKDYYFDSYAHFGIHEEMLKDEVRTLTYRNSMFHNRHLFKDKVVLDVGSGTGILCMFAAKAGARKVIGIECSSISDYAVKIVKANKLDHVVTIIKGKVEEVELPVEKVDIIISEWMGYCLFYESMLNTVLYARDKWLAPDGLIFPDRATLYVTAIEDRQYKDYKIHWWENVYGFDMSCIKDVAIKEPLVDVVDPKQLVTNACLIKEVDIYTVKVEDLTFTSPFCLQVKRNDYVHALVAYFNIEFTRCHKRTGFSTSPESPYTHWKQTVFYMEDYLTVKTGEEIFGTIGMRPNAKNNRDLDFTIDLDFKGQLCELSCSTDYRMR
TLR9-MyD88 block = inhibitors of TLR9-MyD88 association in cells, primary screen, cell-based, CHO, BLA complementation, fluorescence | Toll-like receptor 9 (Homo sapiens) + Myeloid differentiation primary response protein … | CCF4 FRET ratio | inhibition, % at 4.98 µM | 0.21% of 340,000 active;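 active means inhibition above the mean over all tested compounds plus 3 SD, cut at about 21% in these data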;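 further: 0% = DMSO only wells and 100% = clavulanate BLA inhibitor control wells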
rCAG bind conf = small molecules binding CAG repeat RNA – biochemical, fluorescence, confirmation; shares compounds with rCAG binder; inhibition, % at 3 µM; 70% of 4,300 active; r(CAG) RNA repeat, TO-PRO-1 dye displacement fluorescence;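 active means inhibition above a per-plate cutoff, the mean inhibition of sample wells plus 3 SD, cut at about 35% in these data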;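 further: loss of TO-PRO-1 fluorescence as compound displaces dye from 1x1 AA loop RNA; 0% = DMSO only wells and 100% = 100 µM mitoxantrone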
DNA CAG counter = displacement of TO-PRO-1 from CAG DNA duplex, counter-screen for rCAG RNA repeat binder project, biochemical, fluorescence, TO-PRO-1 dye, d(CAG) DNA oligo. shares compounds with rCAG binder. d(CAG) DNA oligo TO-PRO-1 dye displacement. inhibition, % at 3 µM. 94% of 4,300 active;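 active means inhibition above its plate's cutoff, the mean test-well inhibition plus 3 SD, cut at about 4.8% in these data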;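 further: 0% = DNA dye mix with DMSO and 100% = 100 µM mitoxantrone; hits displace the dye from DNA and so lower well fluorescence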
* hit, by the source's call; x = not tested or not shown. Most compounds without a hit are left out; they make up all but 3.3% or so of the library.

SMILES	TLR4 MyD88 comp	ABHD5-PLIN5 inh	NOD2 RIPK2 PPI	rCAG binder	PRMT1 FP inh	TLR9-MyD88 block	rCAG bind conf	DNA CAG counter
NC(Cc1ccc(Cl)cc1)c1csc(NC(=O)Nc2ccccc2)n1 (stereo not given)	x	-3	9	38*	0	x	23	11*
COC(=O)c1ccc(N)cc1O	5	4	-1	0	0	-9	x	x
CCN(CC)Cc1c(CC(C)C)oc(C)c1C(=O)O	-3	5	-6	0	4	3	x	x
O=C(O)CCCN1C(=O)/C(=C/C=C/c2ccco2)SC1=S	x	17	8	60*	42*	4	51*	19*
Oc1ccccc1C(=S)N1CCCCCC1	-12	-3	4	0	4	-6	x	x
O=C(Nc1nnc(C2CC2)o1)c1ccc(S(=O)(=O)N2CCCc3ccccc32)cc1	x	-2	-4	36*	-6	-13	32	11*
CC(=O)c1cn(CC(=O)Nc2ccccc2C(F)(F)F)c2ccccc12	x	7	3	-2	3	7	x	x
CCNC(=S)NNC(=O)c1cc(-c2ccc(OCC)cc2)nc2ccccc12	2	-6	-6	43*	0	8	48*	16*
CC1CCc2sc(NC(=O)C3CC(Cl)=CCC3C(=O)O)c(C#N)c2C1 (stereo not given)	7	1	-11	49*	4	x	42*	13*
COC(=O)c1ccccc1NCc1cc(=O)oc2cc(O)c(O)cc12	x	-3	5	36*	6	5	52*	23*
Cc1cc(N2CCNC[C@@H]2C)ccc1N1CCS(=O)(=O)CC1	x	x	x	2	-1	x	x	x
Cc1ccn2c(CNCC3OCCc4ccccc43)c(C(=O)N3CCCCCC3)nc2c1 (stereo not given)	-9	-1	0	-10	-1	-7	x	x
CCc1ccc([C@@H]2CC=C(C(=O)O)[C@H](c3cccc(Cl)c3)N2S(=O)(=O)c2ccc(C)cc2)cc1	x	-2	1	82*	4	1	76*	36*
CCOC(=O)CC(=O)CSc1nc2c(sc(=S)n2-c2ccccc2)c(=O)[nH]1	8	11	-10	41*	5	12	21	5.8*
CCn1nnnc1NC(=O)c1cc(Cl)c(OC)c(Cl)c1	-15	-1	-3	-3	-10	-16	x	x
Cc1oc(-c2ccccc2F)nc1CS(=O)(=O)CC(=O)NCCCN1CC(C)CC(C)C1 (stereo not given)	x	-6	-5	2	3	7	x	x
CCCc1cc(=O)[nH]c(SCC(=O)Nc2nc3ccc(OCC)cc3s2)n1	10	-5	-22	49*	3	-3	40*	12*
CCOc1ccc2cc(C3CC(c4ccco4)=NN3S(=O)(=O)c3ccccc3)c(Cl)nc2c1 (stereo not given)	-12	1	-5	14	3	-4	x	x
N#CC(=C(O)CN1CCN(c2ccccc2F)CC1)c1nc(-c2ccc(Cl)cc2)cs1	x	-1	-2	51*	2	-3	63*	24*
COc1ccc(S(=O)(=O)N(Cc2ccccc2)c2ccccc2C(=O)Nc2ccccc2C(=O)NCc2ccco2)cc1	-12	9	-13	10	1	7	x	x
O=C(/C=C/c1ccc([N+](=O)[O-])cc1)Nc1cccc(C(=O)Nc2ccccc2C(=O)O)c1	x	0	-19	44*	-4	-1	83*	50*

Source: PubChem BioAssay (The Scripps Research Institute Molecular Screening Center)
